High-throughput results as filed in PubChem.
CatS inh = blocks human cathepsin S protease activity; inhibition, %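 (tested at 5 µM per compound within 10-compound mixtures)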; 62,000 compounds, 0.06% hits; P25774; recombinant cathepsin S, AMC dipeptide fluorescence, pooled mixtures; in the data active means inhibition above about 32%, passing the limit was not always enough;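 further: 0% = enzyme without compound and 100% = blank without enzyme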
Target sequence (P25774 115-331 limits assumed): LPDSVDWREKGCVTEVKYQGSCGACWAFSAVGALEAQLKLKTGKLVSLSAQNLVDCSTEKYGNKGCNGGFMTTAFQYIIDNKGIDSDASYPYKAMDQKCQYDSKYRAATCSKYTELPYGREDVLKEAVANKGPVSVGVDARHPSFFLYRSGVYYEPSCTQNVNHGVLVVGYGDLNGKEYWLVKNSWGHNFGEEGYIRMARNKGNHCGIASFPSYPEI
CatB mixtures = inhibitors of human cathepsin B in compound mixtures; 62,000 compounds, 0.06% hits; inhibition, %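 (ten-compound pools at 5 µM per compound and 50 µM total)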; Purified cathepsin B, AMC dipeptide fluorescence; in the data active means inhibition above about 22%, passing the limit was not always enough;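 further: 0% = enzyme without compound and 100% = no enzyme blank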
SKBR3 24h inh = SK-BR-3 proliferation inhibitors. viability, % at 10 µM. SK-BR-3 viability, CellTiter-Glo ATP luminescence, 24 h; active compounds read low. 41,000 compounds, 0.47% hits. AID 847;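 active means viability at or below the median of all test compounds minus 3 SD, in both replicates if run twice, cut at about 45% in these data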;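 further: 100% = median untreated cell wells and 0% = median positive control drug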
CatB inh = inhibitors of human cathepsin B; inhibition, %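 (tested at 10 µM)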; purified cathepsin B, fluorogenic substrate, fluorescence; AID 453; P07858; 63,000 compounds, 0.1% hits; in the data active means inhibition above about 21%;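 further: 0% = enzyme with no compound and 100% = no enzyme blank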
Her2 expr inh = lowers expression of human Her2 kinase. SKBR-3 HER2 protein level, AlphaScreen, 18-24 h; active compounds read low. HER2 level % of control, % at 10 µM. 65,000 compounds, 0.69% hits;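 active means HER2 level under 5% of the carrier-only control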;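 further: 100% = DMSO carrier and 0% = 500 nM PU-H71 HSP90 inhibitor; lower value means stronger loss of Her2 protein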
CatL inh = inhibitors of human cathepsin L; P07711; purified cathepsin L, fluorogenic substrate, fluorescence; inhibition, %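 (tested at 10 µM)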; 58,000 compounds, 0.17% hits; AID 460; in the data active means inhibition above about 45%;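 further: 0% = enzyme with no compound and 100% = no enzyme blank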
Target sequence (P07711 114-288 limits assumed): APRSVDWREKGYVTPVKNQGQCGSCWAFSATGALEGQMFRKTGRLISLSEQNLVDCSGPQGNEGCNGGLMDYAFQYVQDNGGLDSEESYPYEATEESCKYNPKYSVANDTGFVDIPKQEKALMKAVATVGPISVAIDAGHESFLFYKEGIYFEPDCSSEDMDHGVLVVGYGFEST
Target sequence (P07711 292-333 limits assumed): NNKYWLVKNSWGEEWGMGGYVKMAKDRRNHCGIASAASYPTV
* marks the source's active call; other numbers are inactive results. In the library only some 1.1% were active in any assay of this set; here they are far more common.

Screening Cn1c(=O)c(=O)n(C)c2cc(S(=O)(=O)N3CCCCCC3)ccc21 returned CatS inh -5.0, CatB mixtures 46.4*, SKBR3 24h inh 70.5, CatB inh -7.8, Her2 expr inh 74.5 and CatL inh -5.1.
CC(=O)Nc1ccc(S(=O)(=O)N2CCN(c3cc(C)nc4ccccc34)CC2)cc1 was read as CatS inh -3.2, CatB mixtures -9.2, CatB inh 0.8, Her2 expr inh 89.6 and CatL inh 7.4.
`CCCc1nc2oc3c(N4CCNCC4)ncnc3c2c2c1CCCC2` gave CatS inh 16.3, CatB mixtures 2.6, SKBR3 24h inh 70.7, CatB inh -6.8, Her2 expr inh -14.7* and CatL inh -7.3.
COc1ccccc1CNc1ncnc2c1nnn2Cc1ccccc1 was read as Her2 expr inh 89.2.
For CC(=O)Nc1ccc(S(=O)(=O)N2CCN(c3nc(NC4CCCC4)c4ccccc4n3)CC2)cc1 the results were CatS inh -2.8, CatB mixtures 3.5, SKBR3 24h inh 41.0*, CatB inh -2.4, Her2 expr inh -9.2* and CatL inh -0.4.
Screening CC1CCCC(NC(=O)c2cn(C)c3ccc(S(=O)(=O)N4CCCC4)cc3c2=O)C1C (stereo not drawn) returned CatS inh 4.1, CatB mixtures 2.8, SKBR3 24h inh 69.4, CatB inh 14.0, Her2 expr inh 101.7 and CatL inh 2.5.
COc1cccc(/C=N/n2c(C)c3c(C)nnc(C)c3c2C)c1O was read as CatS inh -2.1, CatB mixtures -1.3, SKBR3 24h inh 99.2, CatB inh 4.4, Her2 expr inh 91.2 and CatL inh -3.8.
`O=C1CC(=O)CC(c2ccccc2Cl)C1` gave CatS inh -3.3, CatB mixtures -0.4, CatB inh -0.5, Her2 expr inh 132.1 and CatL inh -2.1.
O=C(Nc1nccs1)C1C2/C=C\CCCCC21 (stereo not drawn) was read as CatS inh 5.4, CatB mixtures 5.6, SKBR3 24h inh 80.8, CatB inh 1.6, Her2 expr inh -27.8* and CatL inh -5.5.
For CC1CCCCC1NC(=O)c1cn(C)c2ccc(S(=O)(=O)N3CCCC3)cc2c1=O (stereo not drawn) the results were CatS inh -19.2, CatB mixtures -1.1, SKBR3 24h inh 43.4*, CatB inh -1.9, Her2 expr inh 99.1 and CatL inh 0.8.
For CCSC1(SCC)N=C(N)C2(C#N)C(c3ccc(OC)c(OC)c3OC)C12C#N (stereo not drawn) the results were CatS inh 10.9, CatB mixtures -0.8, SKBR3 24h inh 100.3, CatB inh 6.1, Her2 expr inh 3.5* and CatL inh 17.8.
`Cn1cc(C(=O)NC2CCCCC2)c(=O)c2cc(S(=O)(=O)N3CCCC3)ccc21` gave CatS inh -8.7, CatB mixtures 1.7, SKBR3 24h inh 50.9, CatB inh -1.8, Her2 expr inh -4.8* and CatL inh 1.9.
Screening CCCn1c(SCC(=O)Nc2cccc(C)n2)nnc1-c1ccco1 returned CatS inh 12.0, CatB mixtures -2.4, SKBR3 24h inh 87.7, CatB inh 0.1, Her2 expr inh -22.9* and CatL inh 6.3.
CCN(CC)C(=O)CSc1nnc([C@@H](N)Cc2ccccc2)o1 was read as CatS inh 1.4, CatB mixtures -1.2, SKBR3 24h inh 102.6, CatB inh -1.6, Her2 expr inh 120.0 and CatL inh 82.6*.
`Cc1cc2ccccc2c(=O)n1CC(=O)N1CCN(c2cccc(Cl)c2)CC1` gave CatS inh -8.8, CatB mixtures -0.6, SKBR3 24h inh 28.8*, CatB inh 0.3, Her2 expr inh 144.6 and CatL inh -2.8.
`NCCCCCNC(=O)/C=N\O` gave CatS inh -7.0, CatB mixtures 5.0, SKBR3 24h inh 80.1, CatB inh -4.9, Her2 expr inh 130.3 and CatL inh -6.8.
For O=C(O)C1CCCCC1C(=O)Nc1nccs1 (stereo not drawn) the results were CatS inh -1.5, CatB mixtures 0.9, CatB inh 3.6, Her2 expr inh 85.8 and CatL inh 11.1.
COc1ccccc1C1/C(=C(\O)c2c(C)nc3c(C)cccn23)C(=O)C(=O)N1CCCN(C)C (stereo not drawn) was read as CatS inh -6.3, CatB mixtures 0.6, SKBR3 24h inh 89.4, CatB inh -0.5, Her2 expr inh 77.7 and CatL inh 6.9.
COc1ccc(CNc2cc(C)nc3ncnn23)c(OC)c1 was read as CatS inh -8.1, CatB mixtures -8.6, SKBR3 24h inh 39.6*, CatB inh 0.3, Her2 expr inh 82.9 and CatL inh 7.0.
For CCN(CC)c1ccc2cc(C(=O)Nc3ccccn3)c(=O)oc2c1 the results were SKBR3 24h inh 87.6, CatB inh -1.6, Her2 expr inh 81.6 and CatL inh -24.4.
O=c1c2c3nc4ccccc4nc3n(CCN3CCOCC3)c2ncn1CCN1CCOCC1 was read as CatS inh 14.1, CatB mixtures 0.0, CatB inh 3.8, Her2 expr inh 109.5 and CatL inh 2.8.
`CC1CCN(S(=O)(=O)c2ccc3c(c2)c(=O)c(C(=O)NC2CCCC2)cn3C)CC1` gave CatS inh 3.7, CatB mixtures 0.6, CatB inh -2.8, Her2 expr inh 85.9 and CatL inh -5.9.
Screening CCc1ccccc1NC(=O)CSc1nnc([C@@H](N)Cc2ccccc2)o1 returned CatS inh 32.9, CatB mixtures 7.2, SKBR3 24h inh 93.5, CatB inh 3.7 and Her2 expr inh 69.0.
`Cc1cccc(NC(=O)Cn2cnc3ccc(S(=O)(=O)N4CCC(C)CC4)cc3c2=O)n1` gave CatS inh 2.8, CatB mixtures 2.9, SKBR3 24h inh 76.7, CatB inh -0.9, Her2 expr inh 85.9 and CatL inh 1.7.
Screening CCSC1(SCC)N=C(N)C2(C#N)C(c3ccccc3)NC3=C(CCC3)C12C#N (stereo not drawn) returned CatS inh 6.0, CatB mixtures -4.7, SKBR3 24h inh 88.2, CatB inh 1.7, Her2 expr inh 91.0 and CatL inh -2.4.
For CCOc1ccc(NC2=NC(C(=O)NCc3ccccc3)CC(=O)N2)cc1 (stereo not drawn) the results were CatS inh 8.1, CatB mixtures -4.1, SKBR3 24h inh 105.9, CatB inh -6.1, Her2 expr inh 78.3 and CatL inh 55.4*.
Screening CCN(CC)c1ccc2cc(NC(=O)CCC(=O)O)c(=O)oc2c1 returned CatS inh -3.0, CatB mixtures 2.4, SKBR3 24h inh 42.8*, CatB inh -2.3, Her2 expr inh 90.8 and CatL inh -83.5.
Screening CCCCSc1nc(C)c(CC(=O)OC)c(=O)[nH]1 returned CatS inh -3.8, CatB mixtures -4.3, SKBR3 24h inh 91.4, CatB inh 1.9, Her2 expr inh 106.8 and CatL inh 2.2.
Screening Cn1c(=O)n(C)c2cc(S(=O)(=O)N3CCOCC3)ccc21 returned CatS inh 13.2, CatB mixtures 5.6, SKBR3 24h inh 92.4, CatB inh 6.0, Her2 expr inh 95.9 and CatL inh 9.9.
